# How the values were obtained:
# Assay in all cases: DAPPL (digital affinity profiling via proximity ligation, sequencing); 10 mM Tris-HCl pH 7.5, 50 mM NaCl, 1 mM DTT, 4% glycerol, room temperature, 30 min; GST-TFs on glutathione beads, 16-mer random dsDNA library, 0.1% formaldehyde crosslink after washing; high values mean tight binding
# FEV = target: T1, FEV (Homo sapiens, UniProt Q99581 1-238); conditions: protein: recombinant; tags: N-terminal GST; dsDNA, one strand shown
# T1 sequence: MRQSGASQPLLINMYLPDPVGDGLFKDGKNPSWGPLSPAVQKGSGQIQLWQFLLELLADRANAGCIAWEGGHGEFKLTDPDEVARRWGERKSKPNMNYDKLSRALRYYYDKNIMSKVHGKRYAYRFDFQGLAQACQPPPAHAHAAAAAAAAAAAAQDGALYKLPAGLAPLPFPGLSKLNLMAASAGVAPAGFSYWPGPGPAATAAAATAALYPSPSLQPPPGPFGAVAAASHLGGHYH
# Procedure, shortened: (§1)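 Sequencing on an Illumina NextSeq500 followed washing, crosslinking with 0.1% formaldehyde, proximity ligation (BsaI/T4 ligase, 1 h, 37 °C) and PCR amplification of pools that had been incubated for 30 min at room temperature with 200 nmole of a random double-stranded 16-mer DNA library in Tris/NaCl/DTT/glycerol buffer. Each pool held DNA-barcoded human transcription factors, expressed in yeast as GST fusions and captured on glutathione beads, plus a tag-only sample. Binding signal is a hexamer's read frequency for a factor divided by its frequency in the tag-only sample.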
# ETV5 = ETV5 (Homo sapiens, UniProt P41161 1-510); conditions: protein: recombinant; tags: N-terminal GST; dsDNA, one strand shown
# Sequence of ETV5 (P41161 whole entry): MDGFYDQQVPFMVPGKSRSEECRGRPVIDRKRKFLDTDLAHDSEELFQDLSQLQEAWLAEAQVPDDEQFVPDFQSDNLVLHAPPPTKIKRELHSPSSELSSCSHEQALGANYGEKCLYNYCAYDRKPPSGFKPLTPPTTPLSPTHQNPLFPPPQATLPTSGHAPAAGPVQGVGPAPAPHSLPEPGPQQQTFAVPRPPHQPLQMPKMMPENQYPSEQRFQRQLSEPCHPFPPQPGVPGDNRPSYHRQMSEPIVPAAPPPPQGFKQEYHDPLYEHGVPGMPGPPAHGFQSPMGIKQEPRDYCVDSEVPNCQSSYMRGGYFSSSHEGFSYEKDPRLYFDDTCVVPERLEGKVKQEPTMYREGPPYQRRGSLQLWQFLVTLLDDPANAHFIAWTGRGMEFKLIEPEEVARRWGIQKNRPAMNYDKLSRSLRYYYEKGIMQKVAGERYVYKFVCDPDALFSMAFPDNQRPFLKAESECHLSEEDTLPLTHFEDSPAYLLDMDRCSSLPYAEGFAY
# Procedure, shortened: as §1
# HSF1 = HSF1 (Homo sapiens, UniProt Q00613 1-529); conditions: protein: recombinant; tags: N-terminal GST; chain copies: 3; dsDNA, one strand shown
# Sequence of HSF1 (Q00613 whole entry): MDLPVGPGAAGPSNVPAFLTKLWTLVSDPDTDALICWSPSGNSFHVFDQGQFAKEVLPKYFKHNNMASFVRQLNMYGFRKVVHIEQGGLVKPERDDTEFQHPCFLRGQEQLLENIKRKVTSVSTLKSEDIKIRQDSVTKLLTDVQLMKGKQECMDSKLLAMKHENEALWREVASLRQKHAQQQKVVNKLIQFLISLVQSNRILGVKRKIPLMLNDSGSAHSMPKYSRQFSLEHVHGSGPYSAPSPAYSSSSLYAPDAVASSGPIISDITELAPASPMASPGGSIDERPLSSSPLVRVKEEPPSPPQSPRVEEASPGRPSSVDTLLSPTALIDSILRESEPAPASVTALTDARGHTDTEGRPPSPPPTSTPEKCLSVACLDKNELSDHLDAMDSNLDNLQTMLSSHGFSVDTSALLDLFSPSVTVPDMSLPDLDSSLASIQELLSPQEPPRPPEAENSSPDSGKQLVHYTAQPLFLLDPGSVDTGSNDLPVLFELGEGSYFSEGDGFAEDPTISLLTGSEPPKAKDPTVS
# Procedure, shortened: as §1
# SPIC = target: T2, SPIC (Homo sapiens, UniProt Q8N5J4 1-248); conditions: protein: recombinant; tags: N-terminal GST; dsDNA, one strand shown
# T2 sequence: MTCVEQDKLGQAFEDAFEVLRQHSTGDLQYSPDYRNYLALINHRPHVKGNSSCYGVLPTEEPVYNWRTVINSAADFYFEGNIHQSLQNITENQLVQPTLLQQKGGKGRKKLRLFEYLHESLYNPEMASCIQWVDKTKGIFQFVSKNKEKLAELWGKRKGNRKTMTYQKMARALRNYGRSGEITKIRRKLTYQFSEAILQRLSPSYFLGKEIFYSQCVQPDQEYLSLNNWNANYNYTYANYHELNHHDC
# Procedure, shortened: as §1
# ELF4 = ELF4 (Homo sapiens, UniProt Q99607 1-663); conditions: protein: recombinant; tags: N-terminal GST; dsDNA, one strand shown
# Sequence of ELF4 (Q99607 whole entry): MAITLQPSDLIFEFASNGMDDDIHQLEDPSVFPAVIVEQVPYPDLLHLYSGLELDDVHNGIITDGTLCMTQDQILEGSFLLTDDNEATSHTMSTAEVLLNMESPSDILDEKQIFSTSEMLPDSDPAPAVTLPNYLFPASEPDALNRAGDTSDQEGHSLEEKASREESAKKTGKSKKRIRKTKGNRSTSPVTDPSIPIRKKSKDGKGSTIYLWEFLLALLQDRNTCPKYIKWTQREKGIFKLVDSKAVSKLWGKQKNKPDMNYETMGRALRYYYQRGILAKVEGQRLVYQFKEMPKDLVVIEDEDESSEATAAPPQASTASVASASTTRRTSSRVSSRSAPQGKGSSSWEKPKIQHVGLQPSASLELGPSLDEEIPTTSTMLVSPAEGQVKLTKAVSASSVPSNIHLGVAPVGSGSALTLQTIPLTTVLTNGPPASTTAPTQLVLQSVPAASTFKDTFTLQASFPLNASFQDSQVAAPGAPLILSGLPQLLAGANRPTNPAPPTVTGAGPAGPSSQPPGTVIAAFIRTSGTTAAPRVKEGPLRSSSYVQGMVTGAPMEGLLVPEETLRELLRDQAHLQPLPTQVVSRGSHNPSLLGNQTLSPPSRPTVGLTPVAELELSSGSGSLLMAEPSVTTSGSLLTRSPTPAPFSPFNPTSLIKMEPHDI
# Procedure, shortened: as §1
# ELK4 = target: T3, ELK4 (Homo sapiens, UniProt P28324-2 1-405); conditions: protein: recombinant; tags: N-terminal GST; dsDNA, one strand shown
# T3 sequence: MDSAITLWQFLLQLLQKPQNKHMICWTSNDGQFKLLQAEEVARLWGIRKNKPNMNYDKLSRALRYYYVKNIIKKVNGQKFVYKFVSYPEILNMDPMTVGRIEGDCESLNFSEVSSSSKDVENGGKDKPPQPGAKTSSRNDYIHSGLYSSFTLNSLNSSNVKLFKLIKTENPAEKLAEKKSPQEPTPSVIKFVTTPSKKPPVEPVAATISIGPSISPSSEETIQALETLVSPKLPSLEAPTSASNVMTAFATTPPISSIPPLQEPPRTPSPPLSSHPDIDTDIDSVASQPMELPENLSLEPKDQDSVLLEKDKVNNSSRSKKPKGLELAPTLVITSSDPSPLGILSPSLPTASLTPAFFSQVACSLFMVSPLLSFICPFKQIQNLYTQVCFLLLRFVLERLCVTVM
# Procedure, shortened: as §1
# ETV2 = target: T4, ETV2 (Homo sapiens, UniProt O00321 1-342); conditions: protein: recombinant; tags: N-terminal GST; dsDNA, one strand shown
# T4 sequence: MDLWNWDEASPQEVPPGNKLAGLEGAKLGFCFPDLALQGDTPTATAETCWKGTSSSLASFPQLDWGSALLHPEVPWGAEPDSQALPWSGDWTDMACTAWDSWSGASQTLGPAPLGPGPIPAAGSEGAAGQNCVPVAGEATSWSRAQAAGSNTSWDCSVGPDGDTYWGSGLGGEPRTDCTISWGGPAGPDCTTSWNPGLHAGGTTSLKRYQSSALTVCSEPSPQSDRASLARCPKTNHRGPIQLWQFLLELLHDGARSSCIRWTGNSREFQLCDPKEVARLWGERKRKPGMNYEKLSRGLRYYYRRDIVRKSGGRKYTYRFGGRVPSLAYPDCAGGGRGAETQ
# Procedure, shortened: as §1
# ELF3 = target: T5, ELF3 (Homo sapiens, UniProt P78545 1-371); conditions: protein: recombinant; tags: N-terminal GST; dsDNA, one strand shown
# T5 sequence: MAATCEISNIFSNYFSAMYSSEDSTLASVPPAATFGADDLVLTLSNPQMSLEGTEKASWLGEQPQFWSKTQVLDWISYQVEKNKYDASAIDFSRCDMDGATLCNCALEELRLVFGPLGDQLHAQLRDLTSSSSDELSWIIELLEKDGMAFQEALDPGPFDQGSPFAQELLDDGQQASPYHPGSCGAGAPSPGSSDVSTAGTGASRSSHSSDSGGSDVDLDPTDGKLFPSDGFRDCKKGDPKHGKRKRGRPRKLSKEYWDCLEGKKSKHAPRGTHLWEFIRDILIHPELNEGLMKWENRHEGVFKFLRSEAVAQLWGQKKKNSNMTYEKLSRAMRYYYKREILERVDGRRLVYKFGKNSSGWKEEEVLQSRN
# Procedure, shortened: as §1
# CRX = CRX (Homo sapiens, UniProt O43186 1-299); conditions: protein: recombinant; tags: N-terminal GST; dsDNA, one strand shown
# Sequence of CRX (O43186 whole entry): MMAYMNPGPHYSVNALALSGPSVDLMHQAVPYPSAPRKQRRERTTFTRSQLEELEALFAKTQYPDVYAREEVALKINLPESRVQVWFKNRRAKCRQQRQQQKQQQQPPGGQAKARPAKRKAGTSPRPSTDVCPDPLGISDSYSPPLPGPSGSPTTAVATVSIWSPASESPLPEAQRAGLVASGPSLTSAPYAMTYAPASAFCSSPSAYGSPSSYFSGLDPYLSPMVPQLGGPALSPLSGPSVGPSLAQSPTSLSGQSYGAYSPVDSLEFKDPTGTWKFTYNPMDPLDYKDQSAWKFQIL
# Procedure, shortened: as §1
# ETV1 = ETV1 (Homo sapiens, UniProt P50549 1-477); conditions: protein: recombinant; tags: N-terminal GST; dsDNA, one strand shown
# Sequence of ETV1 (P50549 whole entry): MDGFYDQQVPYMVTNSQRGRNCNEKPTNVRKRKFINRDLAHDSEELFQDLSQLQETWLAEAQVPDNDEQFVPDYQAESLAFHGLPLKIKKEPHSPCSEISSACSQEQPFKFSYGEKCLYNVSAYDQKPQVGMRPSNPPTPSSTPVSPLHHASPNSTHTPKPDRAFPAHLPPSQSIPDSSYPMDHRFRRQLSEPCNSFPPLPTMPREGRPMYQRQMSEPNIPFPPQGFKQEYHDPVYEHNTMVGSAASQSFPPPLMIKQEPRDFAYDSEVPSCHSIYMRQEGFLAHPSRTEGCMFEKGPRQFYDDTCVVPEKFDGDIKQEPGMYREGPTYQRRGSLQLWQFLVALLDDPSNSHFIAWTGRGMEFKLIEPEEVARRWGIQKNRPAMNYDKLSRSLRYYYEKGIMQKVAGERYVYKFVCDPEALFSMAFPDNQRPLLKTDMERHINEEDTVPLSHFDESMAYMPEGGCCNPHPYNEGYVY
# Procedure, shortened: as §1
# ERF = target: T6, ERF (Homo sapiens, UniProt P50548 1-548); conditions: protein: recombinant; tags: N-terminal GST; dsDNA, one strand shown
# T6 sequence: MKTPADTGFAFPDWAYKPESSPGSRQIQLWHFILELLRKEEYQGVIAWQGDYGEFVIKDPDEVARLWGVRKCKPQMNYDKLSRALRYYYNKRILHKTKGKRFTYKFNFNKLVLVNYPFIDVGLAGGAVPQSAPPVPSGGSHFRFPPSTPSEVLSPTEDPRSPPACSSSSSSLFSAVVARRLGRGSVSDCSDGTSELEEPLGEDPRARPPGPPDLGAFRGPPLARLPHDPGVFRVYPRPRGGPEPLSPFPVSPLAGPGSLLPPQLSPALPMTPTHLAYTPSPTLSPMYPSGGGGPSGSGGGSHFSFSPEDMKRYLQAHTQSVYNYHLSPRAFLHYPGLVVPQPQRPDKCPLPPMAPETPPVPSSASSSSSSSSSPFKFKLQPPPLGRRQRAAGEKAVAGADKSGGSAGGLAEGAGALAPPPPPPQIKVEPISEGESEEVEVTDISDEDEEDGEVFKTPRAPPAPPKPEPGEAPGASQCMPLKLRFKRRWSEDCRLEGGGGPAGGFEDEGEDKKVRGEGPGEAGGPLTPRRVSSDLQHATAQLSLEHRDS
# Procedure, shortened: as §1
# ETV3L = target: T7, ETV3L (Homo sapiens, UniProt Q6ZN32 1-361); conditions: protein: recombinant; tags: N-terminal GST; dsDNA, one strand shown
# T7 sequence: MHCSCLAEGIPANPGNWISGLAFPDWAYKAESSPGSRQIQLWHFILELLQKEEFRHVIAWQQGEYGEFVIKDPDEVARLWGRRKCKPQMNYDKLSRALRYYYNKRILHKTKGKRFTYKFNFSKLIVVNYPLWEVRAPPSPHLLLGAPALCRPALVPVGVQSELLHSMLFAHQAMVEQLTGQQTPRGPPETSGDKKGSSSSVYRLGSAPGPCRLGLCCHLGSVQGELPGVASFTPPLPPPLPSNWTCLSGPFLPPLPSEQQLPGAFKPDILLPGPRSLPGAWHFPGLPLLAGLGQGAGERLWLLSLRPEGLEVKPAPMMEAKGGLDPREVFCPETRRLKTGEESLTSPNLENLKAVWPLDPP
# Procedure, shortened: as §1
# ETS2 = target: T8, ETS2 (Homo sapiens, UniProt P15036 1-469); conditions: protein: recombinant; tags: N-terminal GST; dsDNA, one strand shown
# T8 sequence: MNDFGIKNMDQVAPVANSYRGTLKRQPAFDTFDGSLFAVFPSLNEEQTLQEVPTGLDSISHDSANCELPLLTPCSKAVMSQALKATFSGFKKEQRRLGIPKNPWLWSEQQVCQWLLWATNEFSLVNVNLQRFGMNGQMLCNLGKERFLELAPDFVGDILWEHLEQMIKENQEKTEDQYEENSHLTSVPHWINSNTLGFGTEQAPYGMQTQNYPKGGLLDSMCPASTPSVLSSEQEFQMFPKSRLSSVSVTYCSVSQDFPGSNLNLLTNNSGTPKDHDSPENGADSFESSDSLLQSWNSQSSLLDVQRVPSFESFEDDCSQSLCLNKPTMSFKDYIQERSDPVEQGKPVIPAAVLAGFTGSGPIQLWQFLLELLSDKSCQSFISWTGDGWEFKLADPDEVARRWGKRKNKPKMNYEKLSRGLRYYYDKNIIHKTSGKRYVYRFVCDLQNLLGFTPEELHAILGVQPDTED
# Procedure, shortened: as §1
# SPDEF = target: T9, SPDEF (Homo sapiens, UniProt O95238 1-335); conditions: protein: recombinant; tags: N-terminal GST; dsDNA, one strand shown
# T9 sequence: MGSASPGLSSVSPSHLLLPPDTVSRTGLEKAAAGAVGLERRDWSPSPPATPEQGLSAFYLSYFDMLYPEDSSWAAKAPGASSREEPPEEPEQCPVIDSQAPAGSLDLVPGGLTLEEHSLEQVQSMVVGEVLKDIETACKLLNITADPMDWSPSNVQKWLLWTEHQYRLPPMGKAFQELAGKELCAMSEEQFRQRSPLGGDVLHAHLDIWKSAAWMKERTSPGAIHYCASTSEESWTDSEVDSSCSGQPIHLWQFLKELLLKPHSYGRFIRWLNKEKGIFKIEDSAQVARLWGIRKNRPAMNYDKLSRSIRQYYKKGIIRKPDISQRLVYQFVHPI
# Procedure, shortened: as §1
# ETV7 = target: T10, ETV7 (Homo sapiens, UniProt Q9Y603 1-341); conditions: protein: recombinant; tags: N-terminal GST; dsDNA, one strand shown
# T10 sequence: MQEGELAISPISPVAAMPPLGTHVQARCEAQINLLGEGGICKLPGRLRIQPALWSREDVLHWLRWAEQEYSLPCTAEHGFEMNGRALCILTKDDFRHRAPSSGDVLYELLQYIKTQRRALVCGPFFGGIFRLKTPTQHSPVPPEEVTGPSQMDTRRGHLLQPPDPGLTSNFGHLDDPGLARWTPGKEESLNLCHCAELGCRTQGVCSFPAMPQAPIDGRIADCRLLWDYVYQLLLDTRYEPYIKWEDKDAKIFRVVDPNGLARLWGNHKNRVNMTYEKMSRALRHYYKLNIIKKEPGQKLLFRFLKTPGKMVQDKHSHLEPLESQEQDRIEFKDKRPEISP
# Procedure, shortened: as §1
# ELF5 = target: T11, ELF5 (Homo sapiens, UniProt Q9UKW6-2 1-255); conditions: protein: recombinant; tags: N-terminal GST; dsDNA, one strand shown
# T11 sequence: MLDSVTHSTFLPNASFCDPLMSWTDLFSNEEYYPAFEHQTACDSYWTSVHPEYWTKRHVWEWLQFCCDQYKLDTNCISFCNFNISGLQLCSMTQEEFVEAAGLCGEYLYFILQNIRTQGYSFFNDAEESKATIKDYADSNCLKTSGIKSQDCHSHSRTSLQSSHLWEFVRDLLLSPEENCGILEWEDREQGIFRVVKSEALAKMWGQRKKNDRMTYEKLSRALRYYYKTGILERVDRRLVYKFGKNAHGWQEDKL
# Procedure, shortened: as §1
# ETV3 = target: T12, ETV3 (Homo sapiens, UniProt P41162-2 1-143); conditions: protein: recombinant; tags: N-terminal GST; dsDNA, one strand shown
# T12 sequence: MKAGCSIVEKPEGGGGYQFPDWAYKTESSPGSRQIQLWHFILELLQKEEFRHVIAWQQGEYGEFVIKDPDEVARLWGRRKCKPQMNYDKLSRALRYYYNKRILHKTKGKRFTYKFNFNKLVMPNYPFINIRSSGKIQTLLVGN
# Procedure, shortened: as §1
# ETV6 = ETV6 (Homo sapiens, UniProt P41212 1-452); conditions: protein: recombinant; tags: N-terminal GST; dsDNA, one strand shown
# Sequence of ETV6 (P41212 whole entry): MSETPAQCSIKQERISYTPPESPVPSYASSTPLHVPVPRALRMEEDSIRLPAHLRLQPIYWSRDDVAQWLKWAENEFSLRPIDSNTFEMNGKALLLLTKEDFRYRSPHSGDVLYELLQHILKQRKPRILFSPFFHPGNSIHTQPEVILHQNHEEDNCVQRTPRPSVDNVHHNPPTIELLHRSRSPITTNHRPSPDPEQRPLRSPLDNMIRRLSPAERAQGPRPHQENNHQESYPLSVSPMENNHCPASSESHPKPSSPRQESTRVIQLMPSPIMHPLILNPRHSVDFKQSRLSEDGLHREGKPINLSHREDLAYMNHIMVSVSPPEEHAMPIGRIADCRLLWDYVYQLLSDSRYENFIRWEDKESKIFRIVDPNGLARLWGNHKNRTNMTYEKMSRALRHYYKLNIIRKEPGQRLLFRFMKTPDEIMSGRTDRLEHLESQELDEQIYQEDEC
# Procedure, shortened: as §1
sequence,measurement,setting,value
TGTTGC,binding signal,FEV,"1.25 fold enrichment (6-mer frequency, TF over GST control)"
same,binding signal,ETV5,"1.35 fold enrichment (6-mer frequency, TF over GST control)"
same,binding signal,HSF1,"1.02 fold enrichment (6-mer frequency, TF over GST control)"
same,binding signal,SPIC,"1.17 fold enrichment (6-mer frequency, TF over GST control)"
same,binding signal,ELF4,"1.34 fold enrichment (6-mer frequency, TF over GST control)"
same,binding signal,ELK4,"1.37 fold enrichment (6-mer frequency, TF over GST control)"
same,binding signal,ETV2,"1.15 fold enrichment (6-mer frequency, TF over GST control)"
same,binding signal,ELF3,"1.28 fold enrichment (6-mer frequency, TF over GST control)"
same,binding signal,CRX,"1.08 fold enrichment (6-mer frequency, TF over GST control)"
same,binding signal,ETV1,"1.4 fold enrichment (6-mer frequency, TF over GST control)"
same,binding signal,ERF,"1.46 fold enrichment (6-mer frequency, TF over GST control)"
same,binding signal,ETV3L,"1.37 fold enrichment (6-mer frequency, TF over GST control)"
same,binding signal,ETS2,"1.3 fold enrichment (6-mer frequency, TF over GST control)"
same,binding signal,SPDEF,"1.33 fold enrichment (6-mer frequency, TF over GST control)"
same,binding signal,ETV7,"1.27 fold enrichment (6-mer frequency, TF over GST control)"
same,binding signal,ELF5,"1.3 fold enrichment (6-mer frequency, TF over GST control)"
same,binding signal,ETV3,"1.56 fold enrichment (6-mer frequency, TF over GST control)"
same,binding signal,ETV6,"1.33 fold enrichment (6-mer frequency, TF over GST control)"

# Reference: PMC7862700, “An all-to-all approach to the identification of sequence-specific readers for epigenetic DNA modifications on cytosine”
